The text below walks through data of PubChem BioAssay.

Active and inactive are the calls of the source.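 The calls were made as follows, unless noted: active = compounds killing one labelled cell type while sparing the other, by normalised counts and ratio limits, not self-fluorescent; inactive = the rest.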

The subject of one test is Hepatitis C virus NS3 helicase. As to the kind of experiment: blockers of NS3h binding to ssDNA – biochemical, fluorescence polarization, LOPAC1280 library, primary screen (AID 687035; in the data active = inhibition above about 37%). To be noted: Purified HCV NS3 helicase, Cy5-dT15 ssDNA binding fluorescence polarization; hits give high values; concentration not given here. A general note: Polarisation of emitted light reports the rotation of a fluorescent probe.
What is called inhibition is the drop in the measured response relative to a control, in per cent. With `CC1CC2C3CCC4=CC(=O)C=C[C@]4(C)[C@@]3(F)[C@@H](O)C[C@]2(C)[C@@]1(O)C(=O)CO` (stereo not given in full), the inhibition is -1% (inactive).
For the molecule `Nc1nc(N)c2nc(CNc3ccc(C(=O)NC(CCC(=O)O)C(=O)O)cc3)cnc2n1` (stereo not given), the inhibition was -4% (inactive).
As to `CCCCS(=N)(=O)CCC(N)C(=O)O` (stereo not given), the inhibition was 1% (inactive).
For the molecule `CC1=C(C(=O)O)N2C(=O)[C@@H](NC(=O)C(N)c3ccccc3)[C@H]2SC1` (stereo not given in full), the inhibition is -4% (inactive).
Turning to `CC(C)NC[C@H](O)COc1cccc2ccccc12`, the inhibition is -3% (inactive).

Test system in the next test: not listed separately
As to the kind of experiment: compounds altering Cy5-DNA-NS3h complex signal – biochemical, LOPAC1280, artefact control for HCV NS3 helicase inhibitor project (AID 687037; call rule not given here). To be noted: Cy5-DNA-NS3h complex fluorescence interference counterscreen. (A counterscreen serves to expose hits that act by an unwanted route or on another target.)
In the case of `CC1CC2C3CCC4=CC(=O)C=C[C@]4(C)[C@@]3(F)[C@@H](O)C[C@]2(C)[C@@]1(O)C(=O)CO` (stereo not given in full), the fluorescence ratio (interference) is 1 (inactive).
Consider `Nc1nc(N)c2nc(CNc3ccc(C(=O)NC(CCC(=O)O)C(=O)O)cc3)cnc2n1` (stereo not given), for which the fluorescence ratio (interference) is 0.9 (inactive).
With `CCCCS(=N)(=O)CCC(N)C(=O)O` (stereo not given), the fluorescence ratio (interference) is 1 (inactive).
Consider `CC1=C(C(=O)O)N2C(=O)[C@@H](NC(=O)C(N)c3ccccc3)[C@H]2SC1` (stereo not given in full), for which the fluorescence ratio (interference) was 0.9 (inactive).
Regarding `CC(C)NC[C@H](O)COc1cccc2ccccc12`, the fluorescence ratio (interference) was 1 (inactive).

Test system in a further test: not listed separately
The test can be described thus: EMT-state selective cytotoxicity in co-culture – imaging, PC-3E GFP, TEM4-18 mCherry, primary screen (AID 1345086).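 Also: normalised mesenchymal count divided by normalised epithelial count so high means epithelial killing; cells exposed to compound for 72 h before imaging.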 The note with it: PC-3E GFP / TEM4-18 mCherry co-culture, imaging cell counts; at 1 µM; actives lie on both sides; counts scaled to control wells, 1 = unselective.
Regarding `Cc1c(-c2cnccn2)ssc1=S`, the red/green cell ratio (normalised) is 1.09 (inactive).
`CC(NCCc1ccc(O)cc1)C(O)c1ccc(O)cc1` (stereo not given): the red/green cell ratio (normalised) is 1.16 (inactive).
As for `N[C@@H](CC(=O)N1CCn2c(nnc2C(F)(F)F)C1)Cc1cc(F)c(F)cc1F`, the red/green cell ratio (normalised) is 1.25 (inactive).
Turning to `CC1(C)CCC[C@]2(C)[C@H]3CC(=O)O[C@]3(C)CC[C@@H]12`, the red/green cell ratio (normalised) is 1.09 (inactive).
With `OC[C@@H](O)[C@@H](O)[C@H](O)[C@@H](O)CO`, the red/green cell ratio (normalised) is 1.05 (inactive).
`O=c1ccn([C@@H]2O[C@H](CO)[C@@H](O)[C@H]2O)c(=O)[nH]1`: the red/green cell ratio (normalised) was 0.9 (inactive).
Regarding `CC1CC2C3CCC4=CC(=O)C=C[C@]4(C)[C@@]3(F)[C@@H](O)C[C@]2(C)[C@@]1(O)C(=O)CO` (stereo not given in full), the red/green cell ratio (normalised) was 1.04 (inactive).
For `N#C[C@@H]1C[C@@H]2C[C@@H]2N1C(=O)[C@@H](N)C12CC3CC(CC(O)(C3)C1)C2`, the red/green cell ratio (normalised) was 0.9 (inactive).
Same read-out and setting: the figure for `CC(C)(CO)[C@@H](O)C(=O)NCCC(=O)O` is 1.39 (inactive); for `CC(C)C(C)/C=C/C(C)C1CCC2C3=CC=C4CC(O)CCC4(C)C3CCC21C` (stereo not given) it is 0.85 (inactive); for `C[C@]12C=CC(=O)C=C1CCC1C2[C@@H](O)C[C@@]2(C)C1CC[C@]2(O)C(=O)COP(=O)(O)O` (stereo not given in full) it is 1.33 (inactive).
As to `CN(C)CC[C@H](c1ccc(Cl)cc1)c1ccccn1`, the red/green cell ratio (normalised) is 1.35 (inactive).
Still for that read-out and setting: the figure for `CC(C)OC(=O)CCC/C=C\C[C@@H]1[C@@H](/C=C/C(O)COc2cccc(C(F)(F)F)c2)[C@H](O)C[C@@H]1O` (stereo not given in full) is 0.87 (inactive); for `C[C@H]1COC2=C1C(=O)C(=O)c1c2ccc2c1CCCC2(C)C` it is 0.82 (inactive); for `OC(c1cc(C(F)(F)F)nc2c(C(F)(F)F)cccc12)C1CCCCN1` (stereo not given) it is 0.94 (inactive).
Take `CN1C(C(=O)Nc2ccccn2)=C(O)c2sc(Cl)cc2S1(=O)=O`: the red/green cell ratio (normalised) was 0.78 (inactive).
In the case of `Nc1nc(N)c2nc(CNc3ccc(C(=O)NC(CCC(=O)O)C(=O)O)cc3)cnc2n1` (stereo not given), the red/green cell ratio (normalised) is 0.95 (inactive).
The same measure, in the same setting: the figure for `COC1=C(OC)C(=O)C(C/C=C(\C)CC/C=C(\C)CC/C=C(\C)CC/C=C(/C)CC/C=C(\C)CC/C=C(\C)CC/C=C(\C)CC/C=C(\C)CC/C=C(\C)CCC=C(C)C)=C(C)C1=O` is 1.1 (inactive); for `COC(=O)/C=C/C(=O)OC` it is 1.23 (inactive); for `CC(C)=CCC/C(C)=C/CC/C(C)=C/CC/C(C)=C/CC/C(C)=C/CC/C(C)=C/CC/C(C)=C/CC/C(C)=C/CC/C(C)=C/CO` it is 1.11 (inactive).
As for `Cc1cc2nc3c(=O)[nH]c(=O)nc-3n(CC(O)C(O)C(O)CO)c2cc1C` (stereo not given), the red/green cell ratio (normalised) was 0.96 (inactive).
With `CN[C@@H]1[C@H](O[C@H]2[C@H](O[C@@H]3[C@@H](O)[C@H](O)[C@@H](N=C(N)N)[C@H](O)[C@H]3N=C(N)N)O[C@@H](C)[C@]2(O)C=O)O[C@@H](CO)[C@H](O)[C@H]1O`, the red/green cell ratio (normalised) is 0.77 (inactive).
Regarding `Oc1cc2c(cc1O)C1c3ccc(O)c(O)c3OCC1(O)C2` (stereo not given), the red/green cell ratio (normalised) is 1.05 (inactive).
With `CCCCS(=N)(=O)CCC(N)C(=O)O` (stereo not given), the red/green cell ratio (normalised) was 0.93 (inactive).
Consider `CC12CCC3c4ccc(O)cc4CCC3C1C[C@H](O)[C@@H]2O` (stereo not given in full), for which the red/green cell ratio (normalised) is 0.97 (inactive).
In the case of `Cc1coc2c1C(=O)C(=O)c1c-2ccc2c1CCCC2(C)C`, the red/green cell ratio (normalised) is 1.04 (inactive).
For `Nc1nc(F)nc2c1ncn2[C@@H]1O[C@H](COP(=O)(O)O)[C@@H](O)[C@@H]1O`, the red/green cell ratio (normalised) was 1.06 (inactive).
On the same count and under the same terms, the figure for `CC[C@@]1(O)C(=O)OCc2c1cc1n(c2=O)Cc2cc3cc(O)ccc3nc2-1` is 0.94 (inactive).
Still for that read-out and setting: the figure for `CC[C@]1(O)CC2CN(CCc3c([nH]c4ccccc34)[C@@](C(=O)OC)(c3cc4c(cc3OC)N(C)[C@H]3[C@@](O)(C(=O)OC)[C@H](OC(C)=O)[C@]5(CC)C=CCN6CC[C@]43[C@@H]65)C2)C1` (stereo not given in full) is 1.24 (inactive).
In the case of `CC1=C(C(=O)O)N2C(=O)[C@@H](NC(=O)C(N)c3ccccc3)[C@H]2SC1` (stereo not given in full), the red/green cell ratio (normalised) is 1.15 (inactive).
Consider `C=CC[C@@H]1/C=C(\C)C[C@H](C)C[C@H](OC)[C@H]2O[C@@](O)(C(=O)C(=O)N3CCCC[C@H]3C(=O)O[C@H](/C(C)=C/[C@@H]3CC[C@@H](O)[C@H](OC)C3)[C@H](C)[C@@H](O)CC1=O)[C@H](C)C[C@@H]2OC`, for which the red/green cell ratio (normalised) is 1.19 (inactive).
On to `CC(C)(CO)C(O)C(=O)NCCC(=O)NCCSSCCNC(=O)CCNC(=O)C(O)C(C)(C)CO` (stereo not given), for which the red/green cell ratio (normalised) was 0.97 (inactive).
On the same count and under the same terms, the figure for `N#CC(c1ccc(Cl)cc1)c1c(Cl)cc(-n2ncc(=O)[nH]c2=O)cc1Cl` (stereo not given) is 0.84 (inactive); for `Cc1cc(=O)c(C(=O)N[C@@H](C(=O)N[C@@H]2C(=O)N3C(C(=O)O)=C(CSc4nnnn4C)CSC23)c2ccc(O)cc2)c[nH]1` (stereo not given in full) it is 0.9 (inactive); for `CC(C)NC[C@H](O)COc1cccc2ccccc12` it is 1.36 (inactive).
For `COc1ccc(C2Sc3ccccc3N(CCN(C)C)C(=O)C2OC(C)=O)cc1` (stereo not given), the red/green cell ratio (normalised) was 1.25 (inactive).
In the case of `Clc1ccc(CCC(Cn2ccnc2)Sc2c(Cl)cccc2Cl)cc1` (stereo not given), the red/green cell ratio (normalised) was 0.84 (inactive).
Take `COc1ccc2nc3cc(Cl)ccc3c(Nc3cc(CN4CCCC4)c(O)c(CN4CCCC4)c3)c2n1`: the red/green cell ratio (normalised) is 1.19 (inactive).
Still for that read-out and setting: in the case of `CC(=O)NC(CS)C(=O)O` (stereo not given) it was 1.09 (inactive).
Consider `C[C@]12CCC3c4ccc(O)cc4CCC3C1CCC2=O` (stereo not given in full), for which the red/green cell ratio (normalised) is 0.96 (inactive).
